# Tb PYK inh – inhibitors of Trypanosoma brucei pyruvate kinase. TbPYK enzyme, Kinase-Glo Plus ATP luminescence, 45 min. Q57TT1. AID 624173. Potency, µM (highest dose often 76.8 µM), without a hit: at the highest dose activity, negative = inhibition, most hits filed as inhibitors. hit rate 0.12% among 410,000; note: % is set by controls: 0 for no effect and ±100 for the full control effect; nearly all actives have a fitted effect of over 50% in size
#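 Screened from lowest to highest concentration, compounds were pinned into TbPYK/substrate mixtures, and ADP (130 uM final) was added. Plates sat at room temperature for 45 min prior to Kinase-Glo Plus detection by luminescence.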
# RE007 growth inh – less growth of the S. pombe RE007 Vpr strain; S. pombe RE007 Vpr strain, BacTiter-Glo ATP luminescence, 24 h; Potency, µM (titrated, usually from 92.2 µM), for the others: at the highest dose activity change, negative = less growth, most hits filed as inhibitors; AID 651644; hit rate 0.21% among 360,000; active = well fitted falling curve with a large enough effect; inconclusive = small, poorly fitted or top-dose-only effect; inactive = no such curve, though single readings can be large or run the other way; note: % is set by controls: 0 for no effect and ±100 for the full control effect; nearly all actives have a fitted effect of over 50% in size
#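 Fission yeast RE007 carrying one integrated HIV-1 vpr copy, seeded at OD 0.01 in PMG+AL medium with 23 nL pinned compound. Grown 24 h at 30 degrees; viability read by BacTiter-Glo luminescence after 5 min.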
# NS1 inh – inhibitors of influenza NS1 protein function; hit rate 0.4% among 270,000; Potency, µM (top dose mostly 46.1 µM), without a hit: top-dose activity, positive = more growth; AID 2326; calls by dose curve; note: actives are rising curves; nearly all actives have a fitted effect of over 50% in size
#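 Growth recovery, yeast-based: influenza A NS1 expressed in S. cerevisiae causes slow growth, and suppressors are detected by OD600. The parent strain without NS1 is used as positive control.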
# SARS PLpro yeast – blocks SARS-CoV papain-like protease in a yeast assay; S. cerevisiae expressing SARS-CoV PLpro, growth rescue; hit rate 0.19% among 330,000; Potency, µM (highest dose often 32.9 µM), without a hit: top-dose activity, positive = growth rescue, usual class: activators; calls by dose curve; note: 0% is about no effect; nearly all actives have a fitted effect of over 55% in size
# LmPK inhibitor – blocks Leishmania mexicana pyruvate kinase activity; Q27686; purified LmPK, Kinase-Glo ATP luminescence, 1 h; Potency, µM (doses to about 57.5 µM), inactives show at the top dose activity change, negative = inhibition, actives largely listed as inhibitors; hit rate 0.37% among 290,000; AID 1721; note: % is set by controls: 0 for no effect and ±100 for the full control effect
# Target sequence (Q27686 whole entry, looked up): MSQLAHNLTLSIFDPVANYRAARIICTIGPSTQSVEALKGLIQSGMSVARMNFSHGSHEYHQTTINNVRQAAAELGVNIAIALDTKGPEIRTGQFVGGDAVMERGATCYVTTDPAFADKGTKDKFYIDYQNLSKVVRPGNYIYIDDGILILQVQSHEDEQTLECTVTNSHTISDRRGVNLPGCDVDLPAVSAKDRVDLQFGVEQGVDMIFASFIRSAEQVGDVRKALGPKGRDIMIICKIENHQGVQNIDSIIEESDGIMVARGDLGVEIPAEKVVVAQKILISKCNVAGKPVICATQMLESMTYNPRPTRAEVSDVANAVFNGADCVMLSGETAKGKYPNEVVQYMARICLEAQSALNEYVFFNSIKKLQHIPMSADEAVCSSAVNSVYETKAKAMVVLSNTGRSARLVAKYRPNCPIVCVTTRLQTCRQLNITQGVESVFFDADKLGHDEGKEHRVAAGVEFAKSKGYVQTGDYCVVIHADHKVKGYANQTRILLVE
#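 Pyruvate kinase activity monitored as ATP production (luciferase luminescence). Conditions: 0.1 nM enzyme, 0.5 mM PEP, 0.1 mM ADP, 1 h, RT; normalized against uninhibited and no-enzyme wells.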
# Sm TGR inh – blocks Schistosoma mansoni thioredoxin glutathione reductase; Q962Y6; purified TGR, DTNB reduction, TNB absorbance 405 nm; Potency, µM (highest dose often 114 µM), without a hit: at the top dose activity change, negative = inhibition, hits mostly inhibitors; hit rate 3% among 360,000; note: % is set by controls: 0 for no effect and ±100 for the full control effect; nearly all actives have a fitted effect of over 60% in size
#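 TGR 20 nM + NADPH 100 uM (dispensed conc.), cpd preinc 15 min RT; start with NADPH (500 uM addition) then DTNB (15 mM addition). Kinetic TNB absorbance, 405 nm filter. Four-parameter Hill fit across titration.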
# Active calls of the source: *; ? = inconclusive; . = not tested or not shown; [ ] = dose if it differs, or a comment. Rows were chosen to be rich in hits. Some 3.3% of all compounds tested hit in one or more screens of this group. Unless noted, calls come from the whole dose curve; as a rule, active = well fitted curve in the direction sought with a large enough effect; inconclusive = small, poorly fitted or top-dose-only effect, or another doubt; inactive = no such curve, though single readings can be large; an effect the other way counts as inactive or inconclusive. Potency is the fitted concentration of half-maximal effect.
SMILES,Tb PYK inh,RE007 growth inh,NS1 inh,SARS PLpro yeast,LmPK inhibitor,Sm TGR inh
CC1(C)CC(=O)c2c(S(C)(=O)=O)sc(Br)c2C1,-3%,-4%,3%,1%,6%,16µM*
Cc1cccc(-n2c(CNC(=O)c3cccc([N+](=O)[O-])c3C)n[nH]c2=S)c1,8.9µM*,-8%,.,-2%,-1%[11.5 µM],-1%
Cc1nc(COC(=O)c2ccc(CO)cc2)cs1,-6%,-19%,7%,-1%,0%,4%
COC(=O)Nc1sc2c(c1C(=O)N1CCOCC1)CCC(C)C2 (configuration not stated),-1%,-6%,-3%,-4%,-10%,45µM*
O=C(NC1CCCCC1)c1ccc(Br)o1,-13%,-5%,-3%,4%,0%,-1%
CC(=O)Nc1nonc1-c1nnc(SCc2ccccc2C)n1C,3%,.,.,.,.,2%
CCN(C)Cc1c(C(=O)N2CCc3ccccc3C2)nc2ccc(Cl)cn12,-7%,4%,-6%,0%,8%,35µM*
c1cncc(C2Nc3cccc4cccc(c34)N2)c1,0%,-10%,-1%,3%,-14%,8.9µM*
O=[N+]([O-])c1ccc(N=Cc2ccc(Br)c([N+](=O)[O-])c2)cc1,1%,-18%,-25%,-13%,1%,32µM*
CCN(CC)CCCNC1=C(Cl)C(=O)c2ccccc2C1=O,-6%,?,-9%,-1%,-6%,35µM*
COc1cc(C[C@@H](C)[C@@H](C)Cc2ccc(O)c(OC)c2)ccc1O,2%,?,.,7%,.,.
Nc1c(Cl)ncnc1N/N=C/c1cccc(O)c1,1%,-23%,-55%,-1%,-13%,?
O=C1c2sc3nc4c(c(=O)n3c2C(=O)N1c1ccccc1)CCC4,-12%,-17%,-132%,-2%,-23%,18µM*
CCCn1c(C)nc2c(c1=O)c1nc3ccccc3nc1n2CCc1ccccc1,.,.,20%,.,.,.
CCc1nn(CC(=O)Nc2cccc(C(C)=O)c2)c(=O)c2cc3sccc3n12,-3%,.,.,.,.,-9%
COc1ccc(OC)c([N+](=O)[O-])c1C(N)=O,-5%,-6%,5%,-1%,2%,79µM*
Cc1cccc(OCc2nc(C#N)c(NCc3ccccc3Cl)o2)c1,-2%,.,.,.,.,3%
COC(=O)/C=C1/S/C(=N/NC(=O)c2ccc(Cl)cc2Cl)NC1=O,0%,8%,3%,5%,7%,18µM*
Cc1cccc(NC(=O)CN2C(=O)CCc3ccccc32)c1C,-1%,.,.,.,.,-1%
CCn1nc(C)c(CCN(C)C(=O)Nc2cc(C)cc(C)c2)c1C,-6%,.,.,.,.,-16%
O=C(O)c1cccc(CN2C(=O)SC(Nc3ccccc3)C2=O)c1 (configuration not stated),-9%,18%,0%,-2%,0%,0%
O=C(O)C1=C/C(=C(/c2ccccc2)c2cc(C(=O)O)c(O)c3ccccc23)c2ccccc2C1=O,.,.,8%,.,.,.
N#C/C(=C\c1ccco1)Sc1nc2ccccc2s1,1%,-6%,-8%,-10%,12%,40µM*
C/C(=N\NC(=S)Nc1cc(S(=O)(=O)N2CCOCC2)ccc1Cl)c1ccc(N2CCOCC2)cc1,-9%,-3%,3%,-1%,2%,26%
CCCOC(=O)c1ccc(NC(=O)C2C3C=CC(O3)C2C(=O)O)cc1 (configuration not stated),-14%,13µM*,-26%,-16%,1%,20µM*
SMILES,Tb PYK inh,RE007 growth inh,NS1 inh,SARS PLpro yeast,LmPK inhibitor,Sm TGR inh
Cn1c(=O)oc2cc(S(=O)(=O)N3CCCC(C(=O)N4CC=C(c5ccccc5)CC4)C3)ccc21 (configuration not stated),.,.,10µM*,4%,9%,?
Cc1ccc(C)c(S(=O)(=O)ON2C(=O)c3ccccc3C2=O)c1,?,-4%,2%,7%,?,0.89µM*
Cc1ccc(-n2c(C)cc(C(=O)CN3CCCCC3)c2C)cc1,3%,1%,5%,-11%,-3%,-4%
COc1ccc(Cl)cc1NC(=O)CSC1=Nc2ccccc2C2=NC(CC(=O)NCc3cccs3)C(=O)N12 (configuration not stated),1%,.,.,.,.,1%
COc1ccc(N2C3=C(CC4=C2CCCC4=O)C(=O)CCC3)cc1,?,-10%,25%,4%,-11%,40µM*
CC(=O)OCC1=C(C(=O)O)N2C(=O)[C@@H](NC(=O)CSc3ccncc3)[C@@H]2SC1,2%,.,.,.,.,.
Cn1ncc2c(NNC(=O)c3ccc(Cl)c(Cl)c3)ncnc21,-16%,1%,-8%,22%,1%,-13%
COc1ccc2c(c1)CC(NC(=O)Nc1ccc(NC(C)=O)cc1)CO2 (configuration not stated),-7%,.,.,.,.,-2%
O=C1CCCc2c1sc1nc3n(c(=O)c21)CCCCC3,4%,3%,-6%,-13%,-8%,-7%
COc1ccc(N(CC(=O)N/N=C/c2ccco2)S(=O)(=O)c2ccccc2)cc1,2%,4%,-11%,-6%,2%,28µM*
COc1cc2c(=O)c(S(=O)(=O)c3ccc(C)cc3)cn(Cc3cccc(C)c3)c2cc1OC,-7%,.,.,.,.,2%
Cc1ccc(NC(=O)COC(=O)C(NS(=O)(=O)c2ccc(Cl)cc2)C(C)O)c(Br)c1 (configuration not stated),1%,26%,-22%,?,5%,-16%
Cc1ccc(NC(=O)CCl)cc1S(=O)(=O)N1CCCCCC1,1%,1%,.,9%,9%,7.9µM*
CC(C)Oc1cccc(NC(=O)c2ccccc2C(F)(F)F)c1,2%[157 µM],.,.,.,.,.
CC1=NNC(=O)C1C(c1ccc(Cl)cc1)C(C#N)C#N (configuration not stated),-3%,-21%,-5%,0%,-1%,11µM*
Cc1ccc(NC(=O)CCS(=O)(=O)c2ccc3c(c2)oc(=O)n3C)c(Br)c1,-8%,.,.,.,.,32µM*
C=CCn1c(CNC(=O)c2ccco2)nnc1SCC(=O)N1c2ccccc2Sc2ccccc21,-15%,18%,1%,5%,1%,35µM*
O=C(/C=C/c1ccco1)NCc1ccc(F)cc1,?,-7%,.,-1%,10%,3.2µM*
Nc1nc2c(c(=O)[nH]1)CN(CCCN1CCOCC1)CN2,.,.,8%,.,.,.
O=C(CSc1nc2c(c(=O)[nH]1)CN(Cc1ccc3c(c1)OCO3)CC2)Nc1ccc(F)c(F)c1,1%,.,.,.,.,3%
OCCC1CN(Cc2ccc3cc(Cl)ccc3n2)CCN1Cc1ccsc1 (configuration not stated),-11%,-10%,5%,0%,-7%,35µM*
